# Results as given in the supplement of paper PMC8728848.
# Only a selection was taken, and the strongest signals are over-represented in it overall.
# B1: Surfactant Protein D (Human); Neck + Carbohydrate Recognition Domain (NCRD) (Homo sapiens) (protein)
# chain: MLLFLLSALVLLTQPLGYLEAEMKTYSHRTMPSACTLVMCSSVESGLPGRDRDGREGPRGEKGDPGLPGAAGQAGMPGQAGPVGPKGDNGSVGEPGPKGDTGPSGPPGPPGVPGPAGREGALGKQGNIGPQGKPGPKGEAGPKGEVGAPGMQGSAGARGLAGPKGERGVPGERGVPGNTGAAGSAGAMGPQGSPGARGPPGLKGDKGIPGDKGAKGESGLPDVASLRQQVEALQGQVQHLQAAFSQYKKVELFPNGQSVGEKIFKTAQFVKPFTEAQLLCTQAGGQLASPRSAAENAALQQLVVAKNEAAFLSMTDSKTEGKFTYPTGESLVYSNWAPGEPNDDGGSEDCVEIFTNGKWNDRACGEARLVVCEF
# Tests used:
# Assay in all cases: glycan array binding signal (z-score within array); higher = stronger binding
# Conditions in all cases: glycan notation: IUPAC condensed, linker removed; mutation: K348A
# [1] = molecular target: Fuc(a1-2)Gal(b1-4)GlcNAc
# In short: (§1)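 Arrays were curated from the Consortium for Functional Glycomics database, 3228 in total, and kept only where the protein sequence was available. Binding is expressed as a within-array Z-score. This score was averaged across arrays of the same protein sequence at different concentrations or buffers and across linkers, and negative values can be read as non-binding.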
# [2] = molecular target: Fuc(a1-2)Gal(b1-4)[Fuc(a1-3)]GlcNAc(b1-3)Gal(b1-4)[Fuc(a1-3)]GlcNAc(b1-3)Gal(b1-4)[Fuc(a1-3)]GlcNAc
# In short: as §1
# [3] = molecular target: Fuc(a1-2)[Gal(a1-3)]Gal(b1-4)[Fuc(a1-3)]GlcNAc
# In short: as §1
# [4] = molecular target: Fuc(a1-2)[GalNAc(a1-4)]Gal(b1-4)GlcNAc
# In short: as §1
# [5] = molecular target: Fuc(a1-3)GlcNAc
# In short: as §1
# [6] = molecular target: Fuc(a1-3)[Gal(b1-4)]GlcNAc(b1-2)Man(a1-3)[Fuc(a1-3)[Gal(b1-4)]GlcNAc(b1-2)Man(a1-6)]Man(b1-4)GlcNAc(b1-4)GlcNAc
# In short: as §1
# [7] = molecular target: Fuc(a1-3)[Gal(b1-4)]GlcNAc(b1-4)Gal(b1-4)[Fuc(a1-3)]GlcNAc
# In short: as §1
# [8] = molecular target: Fuc(a1-3)[Gal(b1-4)]GlcNAc6S
# In short: as §1
# [9] = molecular target: Gal(b1-3)[Neu5Ac(b2-6)]GalNAc
# In short: as §1
# [10] = molecular target: Gal(b1-4)GalNAc(a1-3)[Fuc(a1-2)]Gal(b1-4)GlcNAc
# In short: as §1
# [11] = molecular target: Gal(b1-4)GlcNAc(b1-3)[Gal(b1-4)GlcNAc(b1-6)]Gal(b1-4)GlcNAc
# In short: as §1
# [12] = molecular target: Gal(b1-4)GlcNAc(b1-6)GalNAc
# In short: as §1
# [13] = molecular target: GalNAc(b1-4)GlcNAc
# In short: as §1
# [14] = molecular target: Glc(a1-4)Glc
# In short: as §1
# [15] = molecular target: Glc(b1-4)Glc
# In short: as §1
# [16] = molecular target: GlcNAc(b1-3)[GlcNAc(b1-6)]Gal(b1-4)GlcNAc
# In short: as §1
# [17] = molecular target: Man(a1-2)Man(a1-2)Man(a1-6)[Man(a1-3)]Man
# In short: as §1
# [18] = molecular target: Man(a1-2)Man(a1-3)[Man(a1-2)Man(a1-6)]Man
# In short: as §1
# [19] = molecular target: Man(a1-2)Man(a1-3)[Man(a1-2)Man(a1-6)]Man(a1-6)[Man(a1-2)Man(a1-2)Man(a1-3)]Man
# In short: as §1
# [20] = molecular target: Man(a1-3)[Man(a1-6)]Man(a1-6)[Man(a1-2)Man(a1-3)]Man(b1-4)GlcNAc(b1-4)GlcNAc
# In short: as §1
# [21] = molecular target: Man(a1-3)[Man(a1-6)]Man(a1-6)[Man(a1-3)]Man
# In short: as §1
# [22] = molecular target: Neu5Ac(a2-3)Gal(b1-3)GalNAc(b1-4)[Neu5Ac(a2-3)]Gal(b1-4)Glc
# In short: as §1
# [23] = molecular target: Neu5Ac(a2-3)Gal(b1-3)[Fuc(a1-4)]GlcNAc(b1-3)Gal(b1-4)[Fuc(a1-3)]GlcNAc
# In short: as §1
# [24] = molecular target: Neu5Ac(a2-3)Gal(b1-4)[Fuc(a1-3)]GlcNAc(b1-3)Gal
# In short: as §1
# [25] = molecular target: Neu5Ac(a2-3)Gal(b1-4)[Fuc(a1-3)]GlcNAc(b1-6)[Gal(b1-3)]GalNAc
# In short: as §1
# [26] = molecular target: Neu5Ac(a2-6)Gal(b1-4)Glc
# In short: as §1
# [27] = molecular target: Neu5Gc(a2-3)Gal(b1-3)[Fuc(a1-4)]GlcNAc
# In short: as §1
binder,measurement,setting,value
B1,glycan array binding signal (z-score),[1],-0.173
same,glycan array binding signal (z-score),[2],-0.151
same,glycan array binding signal (z-score),[3],-0.148
same,glycan array binding signal (z-score),[4],-0.151
same,glycan array binding signal (z-score),[5],-0.116
same,glycan array binding signal (z-score),[6],-0.176
same,glycan array binding signal (z-score),[7],-0.134
same,glycan array binding signal (z-score),[8],-0.17
same,glycan array binding signal (z-score),[9],-0.09
same,glycan array binding signal (z-score),[10],-0.175
same,glycan array binding signal (z-score),[11],-0.175
same,glycan array binding signal (z-score),[12],-0.173
same,glycan array binding signal (z-score),[13],-0.165
same,glycan array binding signal (z-score),[14],-0.171
same,glycan array binding signal (z-score),[15],-0.16
same,glycan array binding signal (z-score),[16],-0.177
same,glycan array binding signal (z-score),[17],8.57
same,glycan array binding signal (z-score),[18],7.38
same,glycan array binding signal (z-score),[19],8.69
same,glycan array binding signal (z-score),[20],6.04
same,glycan array binding signal (z-score),[21],6.52
same,glycan array binding signal (z-score),[22],-0.156
same,glycan array binding signal (z-score),[23],0.451
same,glycan array binding signal (z-score),[24],-0.173
same,glycan array binding signal (z-score),[25],-0.015
same,glycan array binding signal (z-score),[26],-0.17
same,glycan array binding signal (z-score),[27],-0.149
